Five molecules from ChEMBL document CHEMBL3988442, “University of Dundee, Small-Polar-MMV Screening Library” (2021) can be followed below.

Common to all, as to set-up: scale not given: direction of the effect not stated beside the values
Experiment [1] concerns the target Protein translocase subunit SecA (Escherichia coli (strain K12)) (UniProt P10408). Nature of the experiment: Assay to Identify E. coli SecA ATPase Inhibitors. The settings on record: 30 µM. The format is functional.
The target in experiment [2] is T1, Ubiquitin-activating enzyme e1, putative (Leishmania donovani (strain BPK282A1)) (UniProt E9BSI1).
T1 sequence (whole entry): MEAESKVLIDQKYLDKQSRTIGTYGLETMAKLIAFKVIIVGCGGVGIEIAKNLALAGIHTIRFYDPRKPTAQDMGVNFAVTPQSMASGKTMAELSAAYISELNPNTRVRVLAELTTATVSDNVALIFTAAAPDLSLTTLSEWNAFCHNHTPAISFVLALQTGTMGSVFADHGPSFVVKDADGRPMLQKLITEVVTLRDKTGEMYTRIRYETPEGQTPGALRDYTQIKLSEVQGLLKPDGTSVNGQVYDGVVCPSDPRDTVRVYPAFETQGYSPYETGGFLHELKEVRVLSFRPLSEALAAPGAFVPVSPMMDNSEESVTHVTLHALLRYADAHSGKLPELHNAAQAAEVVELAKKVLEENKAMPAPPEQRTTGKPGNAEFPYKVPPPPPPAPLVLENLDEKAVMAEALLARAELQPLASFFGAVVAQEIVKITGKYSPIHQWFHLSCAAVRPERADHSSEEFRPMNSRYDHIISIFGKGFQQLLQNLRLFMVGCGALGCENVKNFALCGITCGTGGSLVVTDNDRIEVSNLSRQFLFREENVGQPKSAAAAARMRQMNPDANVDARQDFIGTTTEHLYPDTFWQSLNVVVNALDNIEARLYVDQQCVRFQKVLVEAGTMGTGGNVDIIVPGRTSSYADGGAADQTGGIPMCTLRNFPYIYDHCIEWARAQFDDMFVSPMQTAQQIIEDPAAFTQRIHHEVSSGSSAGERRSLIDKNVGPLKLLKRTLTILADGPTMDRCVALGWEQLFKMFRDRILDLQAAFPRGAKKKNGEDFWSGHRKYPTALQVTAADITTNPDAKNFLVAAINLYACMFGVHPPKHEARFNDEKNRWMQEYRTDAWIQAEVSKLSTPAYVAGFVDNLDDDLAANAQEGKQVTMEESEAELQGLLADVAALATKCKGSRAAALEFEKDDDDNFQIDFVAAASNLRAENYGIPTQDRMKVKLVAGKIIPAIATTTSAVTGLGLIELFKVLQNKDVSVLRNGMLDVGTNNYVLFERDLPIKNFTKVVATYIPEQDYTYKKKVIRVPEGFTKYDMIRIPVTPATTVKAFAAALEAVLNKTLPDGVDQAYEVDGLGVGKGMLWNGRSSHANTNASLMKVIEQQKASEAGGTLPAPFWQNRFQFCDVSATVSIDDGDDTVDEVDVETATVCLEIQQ
Kind of experiment: Leishmania donovani Ubiquitin Activating Enzyme (LdE1). The format is functional. Conditions: 30 µM.

Experiment [3] deals with T2, Aspartate--tRNA(Asp/Asn) ligase (Mycobacterium tuberculosis (strain ATCC 25618 / H37Rv)) (UniProt P9WFW3).
T2 sequence (whole entry): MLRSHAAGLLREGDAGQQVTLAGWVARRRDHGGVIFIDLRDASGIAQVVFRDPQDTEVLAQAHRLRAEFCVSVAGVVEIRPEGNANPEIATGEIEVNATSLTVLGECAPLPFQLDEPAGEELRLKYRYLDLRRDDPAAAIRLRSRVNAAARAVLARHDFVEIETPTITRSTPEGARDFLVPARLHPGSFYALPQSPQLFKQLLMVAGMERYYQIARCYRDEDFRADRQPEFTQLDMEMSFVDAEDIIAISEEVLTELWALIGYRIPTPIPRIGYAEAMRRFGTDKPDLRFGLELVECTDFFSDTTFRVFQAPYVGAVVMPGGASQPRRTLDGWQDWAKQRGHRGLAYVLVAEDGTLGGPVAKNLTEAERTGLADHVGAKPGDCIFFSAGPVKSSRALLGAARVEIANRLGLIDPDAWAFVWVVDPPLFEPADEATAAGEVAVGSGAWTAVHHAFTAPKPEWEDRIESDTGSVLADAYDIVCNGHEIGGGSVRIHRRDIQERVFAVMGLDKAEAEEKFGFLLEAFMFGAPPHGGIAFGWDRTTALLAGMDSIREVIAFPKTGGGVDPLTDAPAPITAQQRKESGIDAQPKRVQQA
Kind of experiment: Assay for Asp RNA synthetase-1 from Mycobacterium tuberculosis. The format is functional. The settings on record: 30 µM.

For experiment [4], the target named is AMP-activated protein kinase, AMPK (Homo sapiens) (UniProt P54646+O43741+P54619+Q9UGJ0+Q9Y478+Q13131+Q9UGI9). Kind of experiment: AMP-dependent Kinase enzyme assay. An in vitro enzyme assay that detects ADP turnover that is directly proportional to AMPK activity. This uses naive AMPK that is activated during the assay with MK-8722. The format is functional. The settings on record: 30 µM.

Experiment [5] concerns the target Sialic acid-binding Ig-like lectin 9 (Homo sapiens) (UniProt Q9Y336). Kind of experiment: Hs-Siglec9 ALPHAscreen SOP 20170721. Conditions: 10 µM. For orientation: Alpha assays give light when donor and acceptor beads are brought close together.
A further experiment concerns Trypanosoma cruzi. Kind of experiment: Trypanosoma cruzi phosphomannomutase and mannose-1-phosphate guanylyltransferase assay. The format is functional. Conditions: 10 µM.
In experiment [6] the target is T3, Arginase-2, mitochondrial (Homo sapiens) (UniProt P78540).
T3 sequence (whole entry): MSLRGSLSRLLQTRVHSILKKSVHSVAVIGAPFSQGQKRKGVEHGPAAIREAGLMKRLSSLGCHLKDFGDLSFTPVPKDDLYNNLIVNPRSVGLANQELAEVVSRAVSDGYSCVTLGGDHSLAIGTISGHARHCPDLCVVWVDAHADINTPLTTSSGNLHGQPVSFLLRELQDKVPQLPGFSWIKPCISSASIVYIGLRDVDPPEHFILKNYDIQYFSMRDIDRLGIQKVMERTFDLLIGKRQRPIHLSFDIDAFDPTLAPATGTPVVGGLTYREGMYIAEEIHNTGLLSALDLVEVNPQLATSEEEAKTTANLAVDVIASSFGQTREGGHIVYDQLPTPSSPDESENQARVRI
Kind of experiment: in vitro enzyme assay to detect the production of urea directly proportional to the activity of Arginase II. Further: in the data most compounds retested in dose-response had high values. The format is functional. Conditions: 33.3 µM.

Experiment [7] deals with T4, Proteasome subunit beta (Trypanosoma cruzi) (UniProt O96673).
T4 sequence (whole entry): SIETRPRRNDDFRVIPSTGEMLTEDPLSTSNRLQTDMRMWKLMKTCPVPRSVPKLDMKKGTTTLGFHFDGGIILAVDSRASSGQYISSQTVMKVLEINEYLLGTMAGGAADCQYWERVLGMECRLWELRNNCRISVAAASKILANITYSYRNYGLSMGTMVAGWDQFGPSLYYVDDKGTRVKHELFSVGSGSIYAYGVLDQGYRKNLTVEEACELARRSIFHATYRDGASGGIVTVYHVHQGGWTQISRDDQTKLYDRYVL
Nature of the experiment: Trypanosoma cruzi proteasome chymotrypsin-like activity (TcProtChymo) assay. Further: in the data most compounds retested in dose-response had high values. The format is functional. The settings on record: 9.37 µM.

Another experiment is filed under the species Homo sapiens. Kind of experiment: To identify inhibition of the IFN signalling (Jak-Stat) pathway via expression of an eGFP reporter gene under the control of an IFN-stimulated response element (ISRE) containing MxA promoter. The format is functional. Conditions: 30 µM.
The target in experiment [8] is Shiga toxin 2 (Escherichia coli O157:H7) (UniProt P09385+P09386). Nature of the experiment: E. coli 0.157:H7 Shiga Toxin SOP - stx2 screening assay. The format is functional. The settings on record: 30 µM.
For experiment [9], the target named is T5, Tyrosyl-tRNA synthetase, putative (Trypanosoma cruzi (strain CL Brener)) (UniProt Q4DSP6).
T5 sequence (whole entry): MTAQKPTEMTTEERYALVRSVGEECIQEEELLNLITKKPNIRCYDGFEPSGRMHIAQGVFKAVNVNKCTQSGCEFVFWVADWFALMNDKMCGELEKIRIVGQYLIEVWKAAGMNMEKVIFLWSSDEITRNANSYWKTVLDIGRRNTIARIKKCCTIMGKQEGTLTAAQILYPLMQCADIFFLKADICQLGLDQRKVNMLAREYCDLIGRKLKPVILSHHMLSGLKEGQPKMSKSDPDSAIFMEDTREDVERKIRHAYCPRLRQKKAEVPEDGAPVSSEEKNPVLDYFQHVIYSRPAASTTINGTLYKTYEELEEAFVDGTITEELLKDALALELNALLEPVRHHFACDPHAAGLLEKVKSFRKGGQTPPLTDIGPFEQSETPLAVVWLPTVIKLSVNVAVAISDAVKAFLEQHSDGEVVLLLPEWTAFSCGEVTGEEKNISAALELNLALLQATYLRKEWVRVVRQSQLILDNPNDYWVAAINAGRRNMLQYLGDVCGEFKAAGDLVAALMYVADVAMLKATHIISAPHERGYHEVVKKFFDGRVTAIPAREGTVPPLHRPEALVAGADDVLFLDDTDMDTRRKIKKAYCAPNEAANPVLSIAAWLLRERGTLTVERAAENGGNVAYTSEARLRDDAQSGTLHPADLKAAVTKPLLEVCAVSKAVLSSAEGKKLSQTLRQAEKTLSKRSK
Kind of experiment: Trypanosoma cruzi tyrosyl tRNA synthetase (TcYRS) _High Tyrosine SOP. Further: in the data most compounds retested in dose-response had high values. The format is functional. The settings on record: 30 µM.

The target in experiment [10] is T5, Tyrosyl-tRNA synthetase, putative (Trypanosoma cruzi (strain CL Brener)). Nature of the experiment: Trypanosoma cruzi tyrosyl tRNA synthetase (TcYRS) SOP. The format is functional. Conditions: 30 µM.
The target in experiment [11] is Chromo domain-containing protein 1 (Saccharomyces cerevisiae (strain ATCC 204508 / S288c) (Baker's yeast)) (UniProt P32657). Nature of the experiment: ScCHD-1 Enzyme Inhibition Assay. Further: in the data most compounds retested in dose-response had high values. The format is functional. The settings on record: 30 µM.

The structures appear in SMILES notation. For some assays here: Measured potencies and affinities stand elsewhere.

Chain of Chromo domain-containing protein 1 (Saccharomyces cerevisiae (strain ATCC 204508 / S288c) (Baker's yeast)) (P32657 whole entry, the tested form may be a part): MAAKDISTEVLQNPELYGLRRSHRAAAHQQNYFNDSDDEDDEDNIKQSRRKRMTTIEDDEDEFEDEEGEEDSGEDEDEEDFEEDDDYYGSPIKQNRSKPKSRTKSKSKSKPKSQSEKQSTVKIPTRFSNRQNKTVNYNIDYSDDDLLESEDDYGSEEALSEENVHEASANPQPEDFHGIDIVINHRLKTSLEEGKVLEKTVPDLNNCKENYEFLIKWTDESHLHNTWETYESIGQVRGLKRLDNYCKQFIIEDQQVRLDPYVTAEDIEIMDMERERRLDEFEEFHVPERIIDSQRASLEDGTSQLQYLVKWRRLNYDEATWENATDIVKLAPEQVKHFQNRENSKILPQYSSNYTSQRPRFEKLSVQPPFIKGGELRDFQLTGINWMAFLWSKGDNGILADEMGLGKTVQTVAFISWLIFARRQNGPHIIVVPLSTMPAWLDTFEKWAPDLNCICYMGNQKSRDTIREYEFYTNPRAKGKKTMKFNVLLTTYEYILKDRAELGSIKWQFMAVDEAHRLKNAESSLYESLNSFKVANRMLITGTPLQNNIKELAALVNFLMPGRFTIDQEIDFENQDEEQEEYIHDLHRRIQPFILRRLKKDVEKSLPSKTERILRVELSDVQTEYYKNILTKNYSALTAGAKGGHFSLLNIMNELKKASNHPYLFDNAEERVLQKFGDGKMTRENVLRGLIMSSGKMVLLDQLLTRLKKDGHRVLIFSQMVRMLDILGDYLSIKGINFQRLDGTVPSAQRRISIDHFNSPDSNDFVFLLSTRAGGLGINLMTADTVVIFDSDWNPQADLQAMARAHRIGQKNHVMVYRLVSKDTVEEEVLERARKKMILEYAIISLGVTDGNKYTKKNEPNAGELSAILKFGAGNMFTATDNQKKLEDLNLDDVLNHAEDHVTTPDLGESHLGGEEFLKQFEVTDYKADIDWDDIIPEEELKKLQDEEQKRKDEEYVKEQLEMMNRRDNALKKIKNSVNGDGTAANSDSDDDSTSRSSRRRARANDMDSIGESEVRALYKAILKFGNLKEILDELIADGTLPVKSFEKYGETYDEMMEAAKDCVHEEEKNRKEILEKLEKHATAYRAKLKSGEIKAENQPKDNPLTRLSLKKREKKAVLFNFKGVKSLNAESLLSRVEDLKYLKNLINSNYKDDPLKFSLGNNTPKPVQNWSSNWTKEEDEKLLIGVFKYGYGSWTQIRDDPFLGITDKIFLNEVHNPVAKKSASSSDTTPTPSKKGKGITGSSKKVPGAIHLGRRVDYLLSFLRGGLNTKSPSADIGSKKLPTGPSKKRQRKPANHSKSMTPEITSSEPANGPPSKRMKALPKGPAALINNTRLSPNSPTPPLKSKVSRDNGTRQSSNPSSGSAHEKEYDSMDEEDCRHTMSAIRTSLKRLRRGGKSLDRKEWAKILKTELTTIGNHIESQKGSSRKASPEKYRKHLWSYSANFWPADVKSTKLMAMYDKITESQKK
Chain of Protein translocase subunit SecA (Escherichia coli (strain K12)) (P10408 whole entry): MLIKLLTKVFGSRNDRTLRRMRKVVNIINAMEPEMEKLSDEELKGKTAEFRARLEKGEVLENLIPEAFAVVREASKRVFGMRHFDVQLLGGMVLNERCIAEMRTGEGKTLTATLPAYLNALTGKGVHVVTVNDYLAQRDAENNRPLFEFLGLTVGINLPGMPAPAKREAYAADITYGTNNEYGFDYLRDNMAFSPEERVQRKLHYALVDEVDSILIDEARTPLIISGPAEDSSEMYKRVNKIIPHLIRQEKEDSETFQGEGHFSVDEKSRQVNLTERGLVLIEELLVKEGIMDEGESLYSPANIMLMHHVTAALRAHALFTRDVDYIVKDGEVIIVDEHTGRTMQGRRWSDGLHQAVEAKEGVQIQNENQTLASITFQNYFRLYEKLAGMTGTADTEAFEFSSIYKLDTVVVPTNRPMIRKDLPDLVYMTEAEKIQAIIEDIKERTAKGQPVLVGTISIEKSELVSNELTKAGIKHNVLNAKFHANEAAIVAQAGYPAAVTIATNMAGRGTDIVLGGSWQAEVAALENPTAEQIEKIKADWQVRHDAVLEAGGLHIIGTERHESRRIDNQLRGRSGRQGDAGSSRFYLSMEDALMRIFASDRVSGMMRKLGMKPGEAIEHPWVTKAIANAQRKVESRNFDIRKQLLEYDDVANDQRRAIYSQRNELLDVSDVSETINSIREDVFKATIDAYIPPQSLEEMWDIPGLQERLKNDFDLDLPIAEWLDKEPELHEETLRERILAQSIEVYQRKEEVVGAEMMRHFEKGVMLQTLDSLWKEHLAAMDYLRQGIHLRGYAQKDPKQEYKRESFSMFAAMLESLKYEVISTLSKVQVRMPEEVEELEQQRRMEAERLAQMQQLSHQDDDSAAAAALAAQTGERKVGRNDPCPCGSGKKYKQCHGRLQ
Chain of Sialic acid-binding Ig-like lectin 9 (Homo sapiens) (Q9Y336 whole entry): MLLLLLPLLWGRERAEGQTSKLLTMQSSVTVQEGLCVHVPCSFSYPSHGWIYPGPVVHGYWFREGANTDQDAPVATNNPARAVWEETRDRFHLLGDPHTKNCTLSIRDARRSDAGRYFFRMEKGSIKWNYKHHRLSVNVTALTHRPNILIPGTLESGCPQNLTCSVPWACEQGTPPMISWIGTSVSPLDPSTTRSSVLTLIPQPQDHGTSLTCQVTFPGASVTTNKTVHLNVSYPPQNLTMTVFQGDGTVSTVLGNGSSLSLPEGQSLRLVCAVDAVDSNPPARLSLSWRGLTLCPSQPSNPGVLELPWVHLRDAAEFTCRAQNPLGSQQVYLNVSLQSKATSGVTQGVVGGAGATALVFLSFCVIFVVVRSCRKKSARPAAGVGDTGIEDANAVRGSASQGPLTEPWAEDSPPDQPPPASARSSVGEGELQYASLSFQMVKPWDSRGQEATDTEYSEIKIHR

On to `COc1ccc2c(ccn2CCN)c1`, for which the Percent Effect in [1] is -4.08%; in [2], -49.3%; in [3] it was -3.77%; in experiment [4] it was -2.79%; in [5], 5.94%; in the experiment with Trypanosoma cruzi, -0.982%. Also, the Percent Effect in experiment [6] is 0.176%; in experiment [7], 6.65%; in the experiment filed under Homo sapiens it was 19%; in [8] it was -17.9%; in experiment [9] it was 7.41%; in experiment [10], 10.3%. Also, in experiment [11], the Percent Effect was -4.41%.

As to `COc1ccc(C(=O)C2CCCN(CCCn3cccn3)C2)c(OC)c1` (configuration not stated), the Percent Effect in experiment [1] was -4.85%; in [2] it was 5.41%; in [3], -0.805%; in experiment [5] it was 13.1%; with Trypanosoma cruzi, 7.27%; in [6], 25.5%. Besides, the Percent Effect in experiment [7] is 7.71%; in the experiment listed under Homo sapiens, 3.33%; in experiment [8] it was -4.88%; in experiment [9], 6.92%; in experiment [10], 17.1%; in experiment [11], 77.1%.

Turning to `COc1cccc([C@@H]2CCN(Cc3ccc4ccccc4n3)C[C@H]2O)c1`, the Percent Effect in experiment [1] is -6.38%; in [2], 5.41%; in experiment [3], -2.79%; in experiment [5], 14.7%; with Trypanosoma cruzi, 4.56%; in [6] it was 18.5%. Also, the Percent Effect in [7] was 9.76%; in the experiment filed under Homo sapiens, 1.68%; in experiment [8], -2.3%; in experiment [9], 7.98%; in experiment [10], 19.5%; in experiment [11], -2.92%.

On to `Cc1noc(C)c1CN1CC[C@H]2OCC[C@@]2(C(=O)N2CCCO2)C1`, for which the Percent Effect in [1] was -4.42%; in [2], 6.49%; in experiment [3], 6.12%; in [5], -7.21%; in the experiment with Trypanosoma cruzi, -3.6%; in [6] it was 3.24%. Besides, the Percent Effect is 16.5% in [7]; -11.1% in the experiment listed under Homo sapiens; -3.97% in experiment [8]; 11.1% in [9]; 10.3% in [10]; 3.94% in experiment [11].

As to `O=C(N[C@H]1CN[C@H]2CCCO[C@H]21)c1ccno1`, the Percent Effect in experiment [1] was -2.91%; in experiment [2], 2.74%; in experiment [3], 0.661%; in experiment [4] it was -1.51%; in experiment [5], 4.01%; in the experiment on Trypanosoma cruzi, 4.76%. Moreover, the Percent Effect in [6] was -2.4%; in [7], 6.76%; in the experiment filed under Homo sapiens, -9.47%; in [8] it was 2.67%; in experiment [9], 4.17%; in [10], 6.17%. Also, in experiment [11], the Percent Effect was 2.08%.
